Several values for one entry are separate records, joined by “and”; a condition that tells them apart may be missing. Equal values may be shown once. Records with an inconclusive call do not appear. Where a call stands in place of a potency, no number is given. A number with no mark means an inactive call. Activity calls are given as the source filed them. Calls come from the whole dose curve; as a rule, active = well fitted cell-killing curve with a large enough effect; inconclusive = small, poorly fitted or top-dose-only effect, or effect the other way; inactive = no such curve, though single readings can be large or run the other way.
Key:
[1] = Viability qHTS for spleen associated tyrosine kinase inhibitor (SYKi) naive MV4-11 cells (AID 1963823); note: nearly all actives have a fitted effect of over 40% in size
Summary of the method: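 Read-out: CellTiter-Glo luminescence. Exposure: 72 hr, 37 C, 5% CO2, 95% humidity. Cells: MV4-11 without SYK inhibitor history, 500/well, qHTS format.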

[2] = Viability qHTS for spleen associated tyrosine kinase inhibitor (SYKi) drug resistant MV4-11 cells (AID 1963824); note: nearly all actives have a fitted effect of over 35% in size
Summary of the method: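 SYK-inhibitor-resistant MV4-11 AML cells were seeded at 500 per well onto compound and cultured 72 hours (37 °C, 5% CO2). CellTiter-Glo was then added, and after 10 min at room temperature, luminescence gave viability.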
Potency is the fitted concentration of half-maximal effect.

Compound | Potency [1] | Potency [2] | viability (% of control) [1] | viability, % of control [2]
CC(C)(O)c1ccc2c(c1)C(=O)C[C@H]1[C@](C)(C(=O)O)CCC[C@]21C | inactive | inactive |  | 
O=C(/C=C/c1ccc(O)cc1)OCC1=C[C@@H](O)[C@@H]2C=CO[C@@H](O[C@@H]3O[C@H](CO)[C@@H](O)[C@H](O)[C@H]3O)[C@H]12 | inactive | inactive |  | 
C=CC(C)(O)CC/C=C(\C)C(=O)O[C@@H]1[C@@H](O)[C@H](OC(C)(C=C)CC/C=C(\C)C(=O)O[C@@H]2O[C@H](CO)[C@@H](O)[C@H](O)[C@H]2O)O[C@H](CO)[C@H]1OC(=O)/C(C)=C/CCC(C)(O)C=C (stereo not given in full) |  |  | 87.6% [at 9.25 µM] | 77.6% [at 9.25 µM]
CC(C/C=C/C(C)(C)O)C1CCC(C)(O)C(O)C1 (stereo not given) | inactive | inactive |  | 
COc1cc(/C=C/C(=O)O)ccc1O[C@@H]1O[C@H](CO)[C@@H](O)[C@H](O)[C@H]1O[C@@H]1OC[C@](O)(CO)[C@H]1O | inactive | inactive |  | 
COc1cc(C2CC(=O)Nc3c2cc(Br)c2ccccc32)cc(OC)c1OC (stereo not given) | inactive | inactive |  | 
O=C(O)c1ccnc2cc(C(OCC3CCC(F)(F)CC3)c3ccccc3Cl)[nH]c12 (stereo not given) | inactive | inactive |  | 
CC(C)c1ccc(NC(=O)c2cccs2)c(-c2nc3ccccc3[nH]c2=O)c1 | 8.2 µM (active) | 11.6 µM (active) |  | 
O=C(Nc1cccc(Nc2nccc(Nc3cccc(C(F)(F)F)c3)n2)c1)C1CC1 | 1.84 µM (active) | 1.84 µM (active) |  | 
COc1ccc(CC2C(=O)NC(C)C(=O)N(C)C3Cc4ccc(cc4)Oc4cc(ccc4OC4OC(CO)C(O)C(O)C4O)CC(C(=O)NC(C)C(=O)NC(C)C(=O)N2C)N(C)C3=O)cc1 (stereo not given) | 0.0155 µM (active) | 0.0098 µM (active) |  | 
O=C1NC2CCc3nc4ccccc4c(=O)n3C2=Nc2ccccc21 (stereo not given) | inactive | inactive |  | 
C[C@@H]1C/C=C/C=C\C=C\C=C\[C@H](O[C@@H]2O[C@H](C)[C@@H](O)[C@H](N)[C@@H]2O)C[C@@H]2O[C@](O)(C[C@@H](O)C[C@H]3O[C@@H]3/C=C/C(=O)O1)C[C@H](O)[C@H]2C(=O)O | inactive | inactive |  | 
CCN1CCN(Cc2ccc(NC(=O)c3ccc(C)c(Oc4ccnc5[nH]ccc45)c3)cc2C(F)(F)F)CC1 | 0.0255 µM (active) | 0.0718 µM (active) |  | 
N#CC1C(=O)Nc2scc(-c3ccc(-c4ccccc4O)cc3)c2C1=O (stereo not given) | inactive | inactive |  | 
COC(=O)CC(C)(O)CC(=O)OCc1ccc(O[C@@H]2O[C@H](CO)[C@@H](O)[C@H](O)[C@H]2O)cc1 (stereo not given in full) | inactive | inactive |  | 
COc1cc(C)c(C(=O)O[C@@H]2[C@H](O)[C@@H](CO)O[C@H]2n2ccc(=O)[nH]c2=O)c(OC)c1 | inactive | inactive |  | 
CC1OC(OC2C(OC3C(O[C@H]4CC[C@@]5(C)C(CC[C@]6(C)C5C(=O)C=C5C7CC(C)(C)CC(O)[C@]7(C)CC[C@]56C)C4(C)C)OC(C(=O)O)C(O)C3O)OCC(O)C2O)C(O)C(O)C1O (stereo not given in full) |  |  | 54.7% [at 9.25 µM] | 71.2% [at 9.25 µM]
COC(=O)C1=COC(O[C@@H]2O[C@H](CO[C@@H]3O[C@H](COC(=O)/C=C\c4ccc(O)cc4)[C@@H](O)[C@H](O)[C@H]3O)[C@@H](O)[C@H](O)[C@H]2O)C2C(CO)=CCC12 (stereo not given in full) | inactive | inactive |  | 
CC1(C)CCC[C@@]2(C)C1[C@H](OC(=O)/C=C/C=C/C(=O)O)C=C1COC(=O)[C@@]12O (stereo not given in full) | inactive | inactive |  | 
C=C1CCC[C@]2(C)C[C@]3(O)OC(=O)C(C)=C3C[C@@H]12 | inactive | inactive |  | 
C=C1CCC2C(C)(C)C(O)CCC2(C)C1CCC(C)CCO (stereo not given) | 9.04 µM (active) | 12.8 µM (active) |  | 
CC(C)(O)C1CC=C(C(=O)OC[C@H]2O[C@@H](OC(=O)C3=CCC(C(C)(C)O)CC3)[C@H](O)[C@@H](O)[C@@H]2O)CC1 (stereo not given in full) | inactive | inactive |  | 
COC1OC(O)C2(CCC3(O2)C(C)CC2OC(=O)C4(C)CCCC3(C)C24)C1O (stereo not given) | inactive | inactive |  | 
C/C=C/C=C/C=C/C(=O)O[C@@H]1[C@@H](OC)C2=C(C(=O)N(C(CCC(=O)O)C(=O)O)C2)[C@@]2(C)CCCC(C)(C)[C@H]12 (stereo not given in full) | inactive | inactive |  | 
Cc1c(NC(=O)c2cc3c(s2)CCCC3)cccc1-c1cn(C)c(=O)c(Nc2ccc(C3C(=O)N(C)CCN3C)cc2)n1 (stereo not given) | 20.6 µM (active) and 20.9 µM (active) | 7.31 µM (active) and 16.6 µM (active) |  | 
